PAX8 inh HTS = PAX8 transcriptional activity inhibition | AID 652154 | inhibition, % at 12.6 µM | RMG-I TPO-luciferase reporter, SteadyGlo, 24 h | 360,000 tested, 1.2% active;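 active = mean replicate inhibition at least 60% with every replicate also reaching 60%; inconclusive = only one of the two criteria is met; inactive = mean below 60% and not all replicates reaching 60%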;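 note: luciferase light reporting Pax8 driven TPO promoter activity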
EWS-Fli inh = EWS/Fli transcriptional activity inhibition; A673 NR0B1-luciferase reporter, viability-normalised; inhibition, % at 12.6 µM; 350,000 tested, 0.67% active; AID 651661;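 active = mean inhibition of at least 50% after viability correction, with every replicate also passing that limit; inconclusive = mean reaches 50% but only one of two replicates passes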;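 note: firefly luciferase signal divided by Alamar Blue viability fluorescence both relative to DMSO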
Shn3 3UTR inh = reduces Shn3 3'UTR luciferase signal in osteoblasts; 360,000 tested, 0.52% active; inhibition, % at 12.5 µM; Clone20 osteoblast Shn3 3'UTR firefly luciferase, 24 h;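 active = mean inhibition of at least 75% with every replicate also reaching 75%; inconclusive = mean inhibition at least 75% but some replicate below; inactive = mean inhibition below 75%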
LGR2 antag = blocks bursicon-induced cAMP signaling via Drosophila LGR2 | inhibition, % at 9.99 µM | HEK293 LGR2, CRE-luciferase, bursicon-stimulated, 4 h | 380,000 tested, 0.35% active | AID 720647;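 active = drop in luminescence signal, shown as inhibition above about 50% in the replicate tests, limit read from the data, passing the limit was not always enough; inconclusive = probably only some replicates passing the limit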;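 note: agonist challenge used bursicon conditioned medium at about half maximal strength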
CF NFkB inh = inhibitors of cystic fibrosis induced NF-kB. KKLEB NF-kB-GFP reporter, PAF-induced, GFP fluorescence overnight. 360,000 tested, 0.86% active. inhibition, % at 5 µM;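 active = at least 50% inhibition at 5 µM, scaled per plate between neutral and stimulator controls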;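 note: PAF is a Pseudomonas aeruginosa culture filtrate used as stimulus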
KKLEB tox = counter-screen for CF NF-kB inhibitors: cytotoxicity; KKLEB CF airway cells viability, ATPlite luminescence, overnight; hits give low values; cells stimulated with P. aeruginosa culture filtrate; activity change (cytotoxicity), % at 5 µM; 360,000 tested, 0.36% active;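 active = corrected activity change at or below -50% at 5 µM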
Numbers stand for hits; - = inactive; ? = inconclusive; . = not tested or not shown; ! = a repeat was not active. Shown are actives, neighbours in structure and some others; about 2% of the full set was active somewhere.

SMILES	PAX8 inh HTS	EWS-Fli inh	Shn3 3UTR inh	LGR2 antag	CF NFkB inh	KKLEB tox
Cc1nc(-c2ccc3c(c2)OCCO3)cs1	-	-	-	-	-	-
C[C@H](CO)N1C[C@H](C)[C@H](CN(C)Cc2ccc(C(F)(F)F)cc2)OCCCC[C@H](C)Oc2ccc(NC(=O)Nc3ccc4c(c3)OCO4)cc2C1=O	96	-	.	-	.	.
c1ccc(-c2cc3nc(NCC4CC4)nc(NCC4CCCCC4)c3s2)cc1	-	-	87.6	-	81.7	-83.7
Cc1cc(=O)[nH]c(NN=Cc2c(Cl)cccc2Cl)n1	-	-	-	-	-	-
COc1cccc(CC(=O)Nc2nc3c(s2)C(=O)CC(C)(C)C3)c1	99	-	-	-	-	-
Cn1nnnc1Sc1ncnc2scc(Br)c12	-	-	97	?	78	-
COc1ccc2c3c([nH]c2c1)[C@H](CO)N(C(=O)C1CCC1)CC31CN(C(=O)NC(C)C)C1	-	-	.	-	.	.
O=C(N[C@@H]1CC[C@@H](CCn2cc(C3CCCC3)nn2)O[C@H]1CO)c1cccnc1	-	.	.	-	.	.
COc1cc(OC)c(C(=O)C=Cc2ccc(OC)c(OC)c2)c(OC)c1	-	-	-	-	-	-
C[C@@H]1CCCCO[C@@H](CN(C)C(=O)NC2CCCCC2)[C@H](C)CN([C@@H](C)CO)C(=O)c2cc(NC(=O)CCCCCC(=O)Nc3ccccc3N)ccc2O1	.	-	.	-	.	.
Nc1c(Br)cc2c(c1Br)C(O)c1ccccc1-2 (stereo unspecified)	-	-	94	-	-	-
COC(=O)[C@@H]1[C@@H](CO)[C@@H]2Cn3c(ccc(-c4ccccc4F)c3=O)[C@@H]2N1CC1CCCC1	-	-	.	-	.	.
CCCCCC(=O)N/N=C(\C)c1ccc(N2CCCCC2)cc1	126	-	-	-	-	-
N#C[C@H]1[C@H](c2ccccc2-c2cccc(F)c2)[C@@H](CO)N1C(=O)C1CCCC1	-	-	.	-	.	.
C[C@H]1CCCCO[C@@H](CN(C)Cc2ccc(C(F)(F)F)cc2)[C@@H](C)CN([C@@H](C)CO)C(=O)c2cc(NS(=O)(=O)c3ccc(F)cc3)ccc2O1	95.6	-	.	-	.	.
O=C(N/N=C/c1ccc(O)c2ncccc12)c1cccc(Br)c1	72	-	91	-	-	-
COc1ccc(-c2cnc3c(NC(C)=O)cc(-c4cc(F)ccc4OC)cn23)cc1OC	-	54	-	-	-	-
CC1CCCCN1CCCNC(=O)c1ccc2c(c1)NC(=O)CN2C (stereo unspecified)	-	-	-	-	-	-
O=C(CCl)Nc1ccc(N=Nc2ccccc2)cc1	-	-	-	-	-	-
CCNC(=O)C[C@@H]1C=C[C@@H](NC(=O)C2CC2)[C@@H](CO)O1	-	-	.	-	.	.
COc1cc(/C=N/NC(=O)c2cc(-c3c(C)nn(-c4ccccc4)c3C)n[nH]2)ccc1O	69	-	-	-	-	-
CC(=O)c1cccc(Nc2c3c(nc4ccccc24)CCC3)c1	-	56	-	-	-	-
NS(=O)(=O)c1ccc(CCN2C(=O)/C(=C\c3ccc(Cl)cc3)SC2=S)cc1	112	.	-	-	-	-
O=C1C(C2=NC(c3ccccn3)C3C(=O)N(c4ccc(Cl)cc4Cl)C(=O)C23)=C(O)c2ccccc21 (stereo unspecified)	-	-	-	-	52.9	-
Oc1ccc(CCNc2c3ccccc3nc3ccccc23)cc1O	-	70	-	-	-	-
SMILES	PAX8 inh HTS	EWS-Fli inh	Shn3 3UTR inh	LGR2 antag	CF NFkB inh	KKLEB tox
COc1cc(CC(=O)Nc2ccc(Cl)c(C(F)(F)F)c2)cc(OC)c1OC	-	-	-	-	-	-
Brc1cc(Br)c2ncnc(N3CCCCC3)c2c1	.	.	-	.	52	-
CC(C)C#Cc1cnc2c(c1)C(=O)N([C@@H](C)CO)C[C@H](C)[C@@H](CN(C)C(=O)CN1CCOCC1)O2	.	-	.	-	.	.
Cc1ccc(-c2nc(-c3ccccc3)no2)c(Cl)c1	-	84	-	67	-	-80
COc1ccc(CCn2c(C3CCCCC3)nc3c(c(=O)c4ccccc4n3C)c2=O)cc1	-	56.4	-	-	-	-
C[C@@H]1CN([C@H](C)CO)C(=O)c2cccc(NS(=O)(=O)c3ccccc3)c2O[C@H]1CN(C)Cc1ccccc1	-	-	.	-	.	.
O=C(Nc1ccccc1)C1=C(c2ccccc2)S(=O)(=O)CCS1(=O)=O	-	-	95	100	85	-83
O=C(NN=Cc1c(O)ccc2ccccc12)c1ccncc1	95	-	90	.	-	-
O=C1NC(Cc2ccc(O)cc2)c2nc3cc(F)c(F)cc3c(=O)n2-c2cc3ccccc3cc21 (stereo unspecified)	-	-	-	-	-	-
Cc1noc(C)c1NC(=O)Nc1ccc2c(c1)CC(=O)N([C@@H](C)CO)C[C@@H](C)[C@@H](CN(C)CC1CCCCC1)O2	.	-	.	-	.	.
Cc1cc(C(=O)Nc2cccc3c2O[C@H](CN(C)C(=O)Nc2ccc4c(c2)OCO4)[C@H](C)CN([C@H](C)CO)C3=O)n(C)n1	.	-	.	-	.	.
CCC(=O)N1CCCCN2[C@H](CO)[C@H](c3ccc(/C=C/c4ccccc4)cc3)[C@H]2C1	-	-	.	-	.	.
O=C(Nc1nnc(SCc2ccc(F)cc2)s1)C1CC(=O)N(c2ccc3c(c2)OCCO3)C1 (stereo unspecified)	-	.	-	-	-	-
C[C@H](CO)N1C[C@H](C)[C@H](CN(C)S(=O)(=O)c2ccccc2)OCCCC[C@H](C)Oc2ccc(NS(=O)(=O)c3ccc(F)cc3)cc2C1=O	63	-	.	-	.	.
CC(=O)N(C)C[C@@H]1Oc2cc(C#Cc3ccccc3F)ccc2S(=O)(=O)N([C@H](C)CO)C[C@@H]1C	.	-	.	-	.	.
CC(SC(=S)N1CCOCC1)C(=O)O (stereo unspecified)	.	.	-	-	-	-
C[C@@H]1CCCCO[C@H](CN(C)C(=O)Nc2ccc(C(F)(F)F)cc2)[C@H](C)CN([C@@H](C)CO)C(=O)c2cc(NS(=O)(=O)c3cccs3)ccc2O1	-	-	.	-	.	.
C=CCN1C(=O)[C@]2(O[C@H](CCn3cc(CCO)nn3)[C@@H]([Si](C)(C)c3ccc(OC)cc3)[C@@H]2C)c2cc(N3C(=O)c4cccc5cccc3c45)ccc21	97.4	-	.	.	.	.
COc1ccc(CN(C)C[C@H]2OCCCC[C@@H](C)Oc3ccc(NS(=O)(=O)c4ccc(OC)cc4)cc3C(=O)N([C@H](C)CO)C[C@H]2C)cc1	-	.	.	-	.	.
Cc1ccc(S(=O)(=O)Nc2cccc3c2O[C@H](CN(C)CC2CCCCC2)[C@@H](C)CN([C@H](C)CO)C3=O)cc1	-	-	.	-	.	.
FC(F)(F)c1nnc(-c2ccccc2)nc1Sc1ccc(Cl)cc1	.	.	92	.	-	-

From PubChem BioAssay
